Assay outcomes from PubChem.
PLC-beta3 inh = human PLC-beta3 inhibitors, primary screen, biochemical, fluorescence; Purified PLC-beta3, fluorogenic substrate; inhibition, % at 12.2 µM; 1-phosphatidylinositol 4,5-bisphosphate phosphodiesterase beta-3 (Homo sapiens), Q01970; actives 0.18% (n = 370,000); in the data active = inhibition above about 11%;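 note: 0% = median of compound wells on plate and 100% = full blocker control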
Target sequence (Q01970 whole entry, looked up): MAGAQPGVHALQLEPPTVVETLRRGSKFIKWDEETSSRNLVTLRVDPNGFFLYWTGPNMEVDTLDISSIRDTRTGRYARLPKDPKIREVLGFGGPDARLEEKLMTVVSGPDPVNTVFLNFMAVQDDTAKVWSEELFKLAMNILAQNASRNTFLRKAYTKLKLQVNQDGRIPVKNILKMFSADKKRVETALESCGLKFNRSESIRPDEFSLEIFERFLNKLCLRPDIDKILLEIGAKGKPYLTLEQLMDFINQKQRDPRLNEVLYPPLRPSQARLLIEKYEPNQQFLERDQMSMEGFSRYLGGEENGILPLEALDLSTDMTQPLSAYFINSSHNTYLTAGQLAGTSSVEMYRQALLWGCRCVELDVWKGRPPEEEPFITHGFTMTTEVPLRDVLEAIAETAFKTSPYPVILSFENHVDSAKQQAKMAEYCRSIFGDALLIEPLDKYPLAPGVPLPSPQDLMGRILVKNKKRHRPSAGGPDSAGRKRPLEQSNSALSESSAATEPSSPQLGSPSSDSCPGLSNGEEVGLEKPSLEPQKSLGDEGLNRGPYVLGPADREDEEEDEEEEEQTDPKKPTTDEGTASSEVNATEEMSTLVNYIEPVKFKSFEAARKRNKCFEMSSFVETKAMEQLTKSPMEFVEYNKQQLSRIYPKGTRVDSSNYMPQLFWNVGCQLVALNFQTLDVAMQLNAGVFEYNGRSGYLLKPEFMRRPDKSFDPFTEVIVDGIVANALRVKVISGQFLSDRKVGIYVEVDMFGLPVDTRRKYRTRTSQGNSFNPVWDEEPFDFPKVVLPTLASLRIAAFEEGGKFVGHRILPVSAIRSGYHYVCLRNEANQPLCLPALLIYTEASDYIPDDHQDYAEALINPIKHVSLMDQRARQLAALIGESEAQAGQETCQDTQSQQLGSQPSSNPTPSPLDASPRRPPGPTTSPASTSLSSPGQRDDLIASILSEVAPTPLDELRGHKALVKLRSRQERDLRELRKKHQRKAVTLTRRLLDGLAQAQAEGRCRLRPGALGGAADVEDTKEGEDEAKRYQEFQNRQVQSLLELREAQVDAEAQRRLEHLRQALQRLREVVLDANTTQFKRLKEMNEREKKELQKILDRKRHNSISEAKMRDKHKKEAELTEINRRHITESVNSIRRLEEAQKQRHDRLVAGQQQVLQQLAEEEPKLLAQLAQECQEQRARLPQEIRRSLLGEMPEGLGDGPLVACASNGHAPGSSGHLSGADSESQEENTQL
MsrA inhibitor = bovine MsrA enzyme inhibitors, primary screen, biochemical, absorbance, HTS | Methionine sulfoxide reductase A (Bos taurus) | purified bovine MsrA, absorbance read-out | inhibition, % at 15.5 µM | actives 0.75% (n = 360,000) | AID 651718, 2012; in the data active = inhibition above about 4.5%;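 note: 0% = vehicle wells with enzyme and 100% = reference inhibitor wells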
PLC-gamma1 inh = PLC-gamma1 enzyme inhibitors, primary screen, biochemical, fluorescence, purified enzyme; inhibition, % at 12.2 µM; 1-phosphatidylinositol 4,5-bisphosphate phosphodiesterase gamma-1 (Homo sapiens), P19174; AID 720700, 2013; fluorogenic substrate; actives 0.84% (n = 370,000)
MsrA act = bovine MsrA enzyme activators, primary screen, biochemical, absorbance, HTS; purified bovine MsrA, absorbance read-out; AID 602163, 2012; activation, % at 10.6 µM; actives 0.3% (n = 360,000); in the data active = activation above about 7.5%;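 note: 0% = vehicle and 100% = reference activator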
PLCgamma1 ctr = PLC-gamma1 enzyme inhibitors, counter-screen for PLC-beta3 inhibitor project, biochemical, fluorescence. shares compounds with PLC-gamma1 inh. actives 3.1% (n = 3,300). inhibition, % at 12.3 µM. AID 743258, 2014. purified PLC-gamma1, fluorogenic substrate
PLCbeta3 conf = PLC-beta3 inhibitor confirmation, biochemical, fluorescence, purified enzyme; AID 743261, 2014; fluorogenic substrate fluorescence; shares compounds with PLC-gamma1 inh; actives 1% (n = 3,300); inhibition, % at 12.3 µM; in the data active = inhibition above about 11%
* marks the source's active call; other numbers are inactive results; x = no result given. Most compounds without a hit are left out; they make up all but 1.9% or so of the library. Cut-off read from the data, not from the text of the source, unless noted: active = inhibition above about 9.5%; inactive = the rest.

SMILES | PLC-beta3 inh | MsrA inhibitor | PLC-gamma1 inh | MsrA act | PLCgamma1 ctr | PLCbeta3 conf
O=C(Cc1cccs1)N/N=C\c1ccc([N+](=O)[O-])s1 | -4 | 4 | -3 | 6 | x | x
CSC(=N/N=C(\N)c1cnccn1)SC | 6 | 2 | 13* | -4 | 5 | 1
NC(=O)c1ncn([C@@H]2O[C@H](C(=O)N[C@H](Cc3c[nH]c4ccccc34)C(=O)N3CCN(C(=O)N4CCOCC4)CC3)[C@@H](O)[C@H]2O)n1 | 1 | 1 | -1 | x | x | x
NC(N)=NS(=O)(=O)c1ccc(NC(=S)NC(=O)/C=C/c2cccs2)cc1 | -2 | 4 | 13* | -5 | -1 | -2
CC1CCN(C(=O)CSc2nc3c(cnn3-c3ccc(Cl)cc3)c(=O)[nH]2)CC1 | 11* | 0 | 10.0* | 3 | 0 | 1
CSc1cccc(NC(=O)CN(c2cccc(C)c2)S(C)(=O)=O)c1 | 1 | 0 | 11* | -11 | -6 | -1
Cc1ccc(S(=O)(=O)N/N=C/c2c(F)cccc2Cl)cc1 | 2 | 1 | 11* | 2 | -8 | -8
O=C(Cc1c[nH]c2ccccc12)Nc1ccc(Nc2ccncc2)cc1 | -2 | 1 | -3 | x | x | x
OC(c1ccccc1)(c1ccccc1)C1CCN(CCCNc2ccccc2F)CC1 | 3 | x | 2 | x | x | x
CCNC(=O)C/C(C)=N/NC(=O)C1CCCCC1 | 8 | 2 | 11* | -5 | 0 | -1
N#Cc1ccsc1NC(=O)CCN1C(=O)C2CCCCC2C1=O (stereo unspecified) | 0 | 1 | 0 | -4 | x | x
O=C(Nc1cc(Cl)ccc1O)C1CC(c2c(F)cccc2Cl)=NO1 (stereo unspecified) | -4 | 1 | 10* | -3 | -7 | -3
Cc1noc(C)c1S(=O)(=O)Nc1ccc2c(c1)C(=O)N([C@H](C)CO)C[C@H](C)[C@H](CN(C)C(=O)NC(C)C)OCCCC[C@@H](C)O2 | 8 | 1 | 11* | 1 | -1 | 0
CCOc1ccccc1N/C=C(\C#N)c1nc2ccccc2n1C | 3 | 2 | 9.6* | -2 | -5 | -8
CC(C)Oc1ccc(CN2CCC2(C)C(=O)Nc2ccc3c(c2)OCO3)cc1 (stereo unspecified) | 8 | 0 | 12* | -3 | -1 | 5
CC1CC(C)CN(C(=O)COC(=O)COc2ccccc2C#N)C1 (stereo unspecified) | 1 | 1 | 13* | 6 | -6 | -2
Fc1cccc(Cl)c1Cn1ncc2ccccc21 | -4 | 0 | -1 | -1 | x | x
Clc1cc(Br)ccc1OCCOCCN1CCOCC1 | 14* | 2 | 13* | 2 | -4 | 0
Cc1ccc(C(NC(N)=O)c2ccccc2C)cc1 (stereo unspecified) | 1 | 0 | 7 | -9 | x | x
O=C(COC(=O)c1cnccn1)c1ccccc1 | 12* | 0 | -1 | -2 | -4 | 0
COC(=O)c1sccc1NC(=O)CN(C)NS(=O)(=O)c1ccc(F)cc1 | 4 | 1 | 12* | -4 | -6 | 0
Cc1ccc(NC(=O)Cc2cccc(OC(F)(F)F)c2)c(S(=O)(=O)N2CCOCC2)c1 | 1 | x | -2 | x | x | x
CCOc1ccc(C(=O)Nc2ccc3c(c2)OCCO3)cc1[N+](=O)[O-] | 4 | 0 | 10* | -5 | -1 | 0
Cc1ccc(C)c(OCCCNCc2ccccc2)c1 | 1 | 1 | 15* | 0 | -5 | 0
CCCCNC(=O)C[C@H]1C(=O)N(CCCOC)C2=CCCCC[C@]21C(=O)OC | 5 | x | 1 | x | x | x
SMILES | PLC-beta3 inh | MsrA inhibitor | PLC-gamma1 inh | MsrA act | PLCgamma1 ctr | PLCbeta3 conf
CC(C)(C)n1nc2c(c1NC(=O)c1c(F)cccc1F)CS(=O)(=O)C2 | -5 | 0 | 1 | 1 | x | x
O=C(O)CCC1COc2ccccc2O1 (stereo unspecified) | 10 | 0 | 11* | 0 | 1 | -3
C=CCC[C@@H](Cc1ccc(F)cc1)C(=O)OC[C@H](Cc1c[nH]c2ccccc12)NC(=O)[C@@H](CC=C)CC(=O)N[C@@H](CO)Cc1ccccc1 | 6 | 1 | 10* | -1 | -7 | -4
O=[N+]([O-])c1ccc(NCCCN2CCC(C(O)(c3ccccc3)c3ccccc3)CC2)cc1 | 10 | x | 13* | x | 9 | 7
CN(Cc1ccccc1)C(=O)c1ccc(NC(=O)Cc2ccc(NC(=O)C3CCN(C(=O)C4CCCC4)CC3)cc2)cc1 | 5 | 1 | 10.0* | 4 | -4 | 3
COc1ccc(OC)c(S(=O)(=O)N2CCN(CC(O)CN3CCOCC3)CC2)c1 (stereo unspecified) | -5 | 0 | 4 | 1 | x | x
C[C@H](CO)N1C[C@H](C)[C@H](CN(C)S(=O)(=O)c2cccs2)Oc2ncc(-c3cc4ccccc4o3)cc2C1=O | -125 | 1 | -92 | -3 | x | x
O=C(O)CCC(=O)N1CCc2cc(S(=O)(=O)N(CCc3ccccc3)Cc3ccccc3)ccc21 | 4 | 1 | 10* | -9 | -3 | -6
COc1ccc(N2CC(C(=O)Nc3ccc(S(=O)(=O)N4CCCC4)cc3)CC2=O)cc1 (stereo unspecified) | -5 | -1 | 2 | -7 | x | x
O=C(c1ccc(NC2=NC3CS(=O)(=O)CC3S2)cc1)N1CCN(Cc2ccccc2)CC1 (stereo unspecified) | -1 | 0 | 9.8* | -12 | -7 | 0
CC(C)(C)c1ccc2cc(F)cc(F)c2n1 | 2 | -1 | 1 | -2 | x | x
CSc1ccc(/C=N/N2CCN(Cc3ccc(C)cc3C)CC2)cc1 | 3 | 0 | 5 | -3 | x | x
c1ccc(Cn2ncc3ccccc32)cc1 | 3 | 2 | 15* | -1 | -8 | -1
Clc1ccc(CNCC2CCCO2)c(Cl)c1 (stereo unspecified) | -1 | 0 | 10* | -3 | 0 | 2
O=C(Nc1cccc(S(=O)(=O)N2CCOCC2)c1)c1cn(-c2ccccc2)nc1-c1ccccc1 | 1 | 1 | 3 | -5 | x | x
CC[C@@H]1CC2=C(C(=O)OC(C)(C)O2)[C@H](c2ccc(F)cc2)O1 | 5 | 1 | 7 | 0 | x | x
O=C(Oc1ccc(Br)cc1C(=S)N1CCCC1)c1ccccc1F | 2 | 1 | 13* | -3 | -4 | -3
COc1ccc(NC(=O)CCCN2C(=O)CCC2=O)cc1Cl | 3 | -1 | 11* | -1 | -5 | -1
Cc1ccc(S(=O)(=O)NCC2CCC(C(=O)NCc3cccs3)CC2)cc1 (stereo unspecified) | 2 | 0 | 3 | -4 | x | x
Cc1ccc(NC(=S)N(N)CCO)cc1 | 5 | 1 | 12* | -3 | 0 | -1
CC(O)Cc1cn(CC(=O)N2CCN(C(=O)OC(C)(C)C)CC2)nn1 (stereo unspecified) | 8 | 1 | 13* | -5 | -8 | -2
CCOC(=O)C1(C(C)(C)CC)CC(CSc2nc3ccccc3[nH]2)OC1=O (stereo unspecified) | 6 | 0 | 12* | 2 | -6 | -6
